Measurements as given in PubChem BioAssay (NCATS).
Results filed as inconclusive are left out. Activity calls are given as the source filed them. Calls come from the whole dose curve; as a rule, active = well fitted inhibition curve with a large enough effect; inconclusive = small, poorly fitted or top-dose-only effect; inactive = flat fitted curve, though single readings scatter.

Molecular target: Calcium and integrin-binding protein 1 (Homo sapiens) (UniProt Q99828)
Experiment: Primary qHTS for Identification of Calcium Integrin Binding Protein 1 (CIB1) Competitor (AID 1508620);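 note: GST tagged CIB1 binding a fluorescein labelled alphaIIb integrin peptide tracer; top concentration of the series differs between compounds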
Conditions: CIB1-GST / FITC-alphaIIb peptide fluorescence polarization; series mostly up to 114 µM; activity change, negative = inhibition: at the top concentration
Method in brief: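 CIB1-GST (1 uM final) and compound incubated 15 min at room temperature before adding FITC-alphaIIb peptide tracer (100 nM final). Competition for binding read by fluorescence polarization (ex 480, em 540) after another 15 min at room temperature.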
% is set by controls: 0 for no effect and ±100 for the full control effect.

Chain of Calcium and integrin-binding protein 1 (Homo sapiens) (Q99828 whole entry, looked up): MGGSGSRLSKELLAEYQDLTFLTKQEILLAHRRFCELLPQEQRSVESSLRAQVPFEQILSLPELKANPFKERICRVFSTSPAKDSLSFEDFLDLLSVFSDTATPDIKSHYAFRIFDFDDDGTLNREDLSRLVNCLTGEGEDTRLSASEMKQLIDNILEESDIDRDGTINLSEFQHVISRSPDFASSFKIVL

| SMILES | activity change, negative = inhibition |
| --- | --- |
| COc1ccc(C#Cc2ccc(C(=O)N3CCC[C@@H](CO)C3)cc2)cc1 | 1.81% (inactive) |
| CC(O)C(C)n1ncn(-c2ccc(N3CCN(c4ccc(OCC5COC(Cn6cncn6)(c6ccc(Cl)cc6Cl)O5)cc4)CC3)cc2)c1=O (stereo not drawn) | 0.181% (inactive) |
| COC(=O)C[C@H]1C(C)(C)[C@H](OC(=O)c2ccccc2)C2CC3=C4CC(=O)O[C@@H](c5ccoc5)[C@]4(C)CCC3[C@@]1(C)C2=O (stereo partly drawn) | 1.02% [at 57.7 µM] (inactive) |
| CCN1CCC[C@@H]1CNC(=O)c1ccc2c(c1)NC(=O)c1cccc(C)c1S2 | 2.54% (inactive) |
| COc1cc(O)cc(OC2OC(CO)C(O)C(O)C2O)c1 (stereo not drawn) | -7.83% (inactive) |
| CN(C)C(=O)NC1(c2ccccc2)CCN(CCC[C@]2(c3ccc(Cl)c(Cl)c3)CCCN(C(=O)c3ccccc3)C2)CC1 | 0.827% (inactive) |
| COC(=O)C[C@H]1[C@]2(C)C3=C(C)[C@H](c4ccoc4)C[C@H]3O[C@@H]2[C@H](O)C2[C@](C)(C(=O)OC)C=CC(=O)[C@@]21C (stereo partly drawn) | -1.07% [at 57.7 µM] (inactive) |
| CC(=O)O[C@@H]1CC2C(/C=C(\C)C(=O)[C@@]3(O)C[C@@H](C)[C@H](OC(=O)c4ccccc4)C3/C=C/1C)C2(C)C (stereo partly drawn) | -7.85% [at 57.7 µM] (inactive) |
| COCCNCc1ccc(-c2cc3nccc(Oc4ccc(NC(=O)C5(C(=O)Nc6ccc(F)cc6)CC5)cc4F)c3s2)nc1 | 61.1% (inactive) |
| CC(C)=CCCC1(C)/C=C/C(OC(=O)C=C(C)C)C(C)(O)/C=C/C(=O)/C(CO)=C\C1 (stereo not drawn) | -19.2% [at 57.7 µM] (inactive) |
| CN(C)C(=O)Nc1cccc(-c2ccc(N(C)C)cc2)c1 | 0.991% (inactive) |
| C[C@@H]1O[C@@H](O[C@H]2CC[C@@]3(C)C(CC[C@]4(C)C3CC=C3[C@@H]5CC(C)(C)CC[C@]5(C(=O)O[C@@H]5O[C@H](CO)[C@@H](O)[C@H](O)[C@H]5O)CC[C@]34C)[C@]2(C)CO)[C@H](O)[C@H](O[C@@H]2O[C@H](CO)[C@@H](O)[C@H](O)[C@H]2O)[C@H]1O (stereo partly drawn) | 1.16% [at 30.2 µM] (inactive) |
| CCOc1nc(NC(=O)Cc2cc(OC)ccc2OC)cc(N)c1C#N | -5.53% (inactive) |
| CC1OC(OC2C(O)COC(O[C@@H]3[C@@H](O)[C@@H](O)[C@H](OC4C(OC(=O)[C@]56CCC(C)(C)CC5C5=CCC7[C@@]8(C)C[C@H](O)[C@H](OC9OC(CO)C(O)C(O)C9O)[C@@](C)(CO)C8[C@H](O)C[C@@]7(C)[C@]5(C)CC6)OCC(O)C4O)O[C@H]3C)C2O)C(O)C(O)C1O (stereo partly drawn) | -1.65% [at 12.4 µM] (inactive) |
| NC(=O)C1=CC2C3C=CC2C(OC3=O)O1 (stereo not drawn) | -4.11% [at 228 µM] (inactive) |
| C=C1CC[C@@H](O)[C@]2(C)C[C@H]3OC(=O)C(=C)[C@H]3CC12 (stereo partly drawn) | 4.06% (inactive) |
| COc1ccc2c(c1O[C@H]1CCNC1)CCC2 | 0.0579% (inactive) |
| CN(C)Cc1ccc(-c2cnn3c(-c4cccc(NC(=O)c5cccc(C(F)(F)F)c5)c4)ccnc23)cc1 | -13.7% (inactive) |
| COc1cc2c(cc1-c1c(C)noc1C)ncc1[nH]c(=O)n(C(C)c3ccccn3)c12 (stereo not drawn) | -1.75% (inactive) |

| SMILES | activity change, negative = inhibition |
| --- | --- |
| O=S(=O)(N[C@H]1CCCC[C@@H]1N1CCOCC1)c1ccc(Cl)cc1 | 0.454% (inactive) |
| NCC1CCN(c2nccc(-c3ccc4ccccc4c3)n2)CC1 | 0.969% (inactive) |
| O=S(=O)(NCc1cccc2ccccc12)c1cc(Cl)c(Oc2cccc(N3CCNCC3)c2)s1 | 0.874% (inactive) |
| COc1ccc(S(=O)(=O)N2CCC[C@H]2C(=O)Nc2cc(C)cc(C)c2)cc1 | -0.607% (inactive) |
| O=C(Cc1c(F)cccc1F)Nc1cc(OCc2ccc(Cl)cc2)ccn1 | 0.41% (inactive) |
| Cc1sc2c(c1C)C(c1ccc(Cl)cc1)=N[C@H](CC(=O)NCCCCNC(=O)COc1cccc3c1C(=O)N([C@H]1CCC(=O)NC1=O)C3=O)c1nnc(C)n1-2 | 1.19% (inactive) |
| O=C(NCCN1CCN(c2cccc3c2OCCO3)CC1)c1ccc(F)cc1 | 0.618% (inactive) |
| CC[C@H](C)/C=C(C)/C=C/C1=CC2=C(Cl)C(=O)[C@](C)(O)[C@H](OC(C)=O)[C@H]2CO1 | 17.6% [at 57.7 µM] (inactive) |
| O=C(N[C@@H]1CCCc2c1cnn2-c1ccc(F)cc1F)c1ccccn1 | -1.93% (inactive) |
| Cc1ccc(NC(=O)N2CCN(c3nc(N)nc4sc(-c5cccnc5)nc34)CC2)cc1 | 5.52% (inactive) |
| NC(=O)c1nc(Nc2ccccc2)sc1NC(=O)C1CCCCC1 | -1.63% (inactive) |
| O=C(NCCCCCCCCNC(=O)C(Cl)Cl)C(Cl)Cl | 3.74% (inactive) |
| Cn1c(CO)c(-c2ccccc2)c2cc([N+](=O)[O-])ccc21 | -5.94% (inactive) |
| O=C(Nc1cc(C(F)(F)F)ccc1N1CCCCC1)c1ccncc1 | 0.249% (inactive) |
| O=S(=O)(Nc1cc(Cl)c(Oc2cnc3ccccc3c2)c(Cl)c1)c1ccc(Cl)cc1Cl | -2.04% (inactive) |
| C/C=C(\C)C(=O)O[C@H]1C=CC(=O)O[C@H]1/C=C/[C@@H](O)[C@H](C)O | -0.665% (inactive) |
| C[C@H](Nc1cc2c(-c3ccc4c(c3)OCO4)noc2cn1)c1ccccc1 | 0.248% (inactive) |
| O=C(NCCCN1CCC2(CC1)OCc1ccccc12)[C@H]1CCCN1Cc1ccccc1 | -2.36% (inactive) |
| C/C(=C\Cc1c(O)c(Cl)c(C)c(C=O)c1O)CC/C=C(\C)[C@H]1CC(=O)C(C)(C)O1 | -1.24% [at 57.7 µM] (inactive) |
